To fix the notation:
B1: PhoQ; a variant is named by its letters at X, in order, P23837 (parent)
chain: MKKLLRLFFPLSLRVRFLLATAAVVLVLSLAYGMVALIGYSVSFDKTTFRLLRGESNLFYTLAKWENNKLHVELPENIDKQSPTMTLIYDENGQLLWAQRDVPWLMKMIQPDWLKSNGFHEIEADVNDTSLLLSGDHSIQQQLQEVREDDDDAEMTHSVAVNVYPATSRMPKLTIVVVDTIPVELKSSYMVWSWFIYVLSANLLLVIPLLWVAAWWSLRPIEALAKEVRELEEHNRELLNPATTRELTSLVRNLNRLLKSERERYDKYRTTLTDLTHSLKTPLXXLQXXLRSLRSEKMSVSDAEPVMLEQISRISQQIGYYLHRASMRGGTLLSRELHPVAPLLDNLTSALNKVYQRKGVNISLDISPEISFVGEQNDFVEVMGNVLDNACKYCLEFVEISARQTDEHLYIVVEDDGPGIPLSKREVIFDRGQRVDTLRPGQGVGLAVAREITEQYEGKIVAGESMLGGARMEVIFGRQHSAPKDE

In all, about 140,000 sequences were measured (“enrichment ratio after two sorts for PhoP signalling”: median about 0, highest 2% from about 11 on). Many of the other results were omitted from the sample, so the highest values are more common in it than they were.

In the experiment the parent is B1. Nature of the experiment: enrichment ratio after two sorts for PhoP signalling (ratio (wild type AVST 3.29)); higher = more functional. The conditions noted are these: with PhoP (E. coli).
Take AEVY: the enrichment ratio was found to be 6.64.

AETH: the enrichment ratio stood at 0.824.

With AEVS, the enrichment ratio amounted to 16.2.

Take AENK: the enrichment ratio was at most 0.25.

For AESQ, the enrichment ratio is 4.68.

For the variant AEVI, the enrichment ratio is 17.5.

As to AEVE, the enrichment ratio stood at 7.98.

As to AESS, the enrichment ratio was 16.3.

Regarding AETC, the enrichment ratio was 36.7.

As to AEVK, the enrichment ratio is at most 0.25.

As to AEVA, the enrichment ratio is at most 0.25.

As for QGNI, the enrichment ratio was at most 0.25.

Consider WYRH, for which the enrichment ratio is at most 0.25.

Regarding EKKS, the enrichment ratio was at most 0.25.

Turning to RHGF, the enrichment ratio is at most 0.25.

REAM: the enrichment ratio was at most 0.25.

With PMYC, the enrichment ratio was at most 0.25.

Consider VLES, for which the enrichment ratio is at most 0.25.

As for QQHF, the enrichment ratio was at most 0.25.

Regarding GTWR, the enrichment ratio is at most 0.25.

As for KCDP, the enrichment ratio is at most 0.25.

In the case of VWMG, the enrichment ratio was at most 0.25.

MAVL: the enrichment ratio came out at 2.43.

Consider AEVG, for which the enrichment ratio was 6.84.

As for AIVF, the enrichment ratio came out at 2.34.

With AETD, the enrichment ratio is at most 0.25.

For AETA, the enrichment ratio was 5.73.

As for MEVL, the enrichment ratio is 11.6.

As to AETI, the enrichment ratio is 16.8.

Take NEVL: the enrichment ratio is at most 0.25.

Take AEVC: the enrichment ratio stood at 14.6.

For AEVF, the enrichment ratio worked out at 14.3.

As for QEVF, the enrichment ratio is at most 0.25.

Consider ERYW, for which the enrichment ratio was at most 0.25.

TEFV: the enrichment ratio was determined as 8.47.

For FYGK, the enrichment ratio is at most 0.25.

For the variant FRYA, the enrichment ratio is at most 0.25.

Turning to WKER, the enrichment ratio is at most 0.25.

For the variant FREH, the enrichment ratio was at most 0.25.

As to EDQF, the enrichment ratio is at most 0.25.

On to PKWA, for which the enrichment ratio was at most 0.25.

Take MNPT: the enrichment ratio is at most 0.25.

On to WRCA, for which the enrichment ratio is at most 0.25.

For GWPN, the enrichment ratio is at most 0.25.

Take AETM: the enrichment ratio was at most 0.25.

As for AESK, the enrichment ratio is at most 0.25.

Regarding AETV, the enrichment ratio was determined as 22.9.

As for AEHF, the enrichment ratio is at most 0.25.

With AEGM, the enrichment ratio is at most 0.25.

As to AESF, the enrichment ratio is 14.8.

Regarding AETF, the enrichment ratio worked out at 9.37.

As for AEVM, the enrichment ratio came out at 46.8.

Turning to AERM, the enrichment ratio was at most 0.25.

For AETS, the enrichment ratio amounted to 20.8.

For AEDV, the enrichment ratio is at most 0.25.

Consider AETE, for which the enrichment ratio amounted to 8.78.

As to RWWL, the enrichment ratio was at most 0.25.

As to RSVA, the enrichment ratio is at most 0.25.

For the variant ECQN, the enrichment ratio is at most 0.25.

For the variant VEAF, the enrichment ratio was at most 0.25.

Take AETW: the enrichment ratio stood at 11.3.

In the case of AEQC, the enrichment ratio worked out at 16.

In the case of AEFW, the enrichment ratio was at most 0.25.

Turning to AQQC, the enrichment ratio is at most 0.25.

As for AEVL, the enrichment ratio is 17.5.

As for AEKS, the enrichment ratio is at most 0.25.

Regarding AERL, the enrichment ratio is at most 0.25.

As to AEPC, the enrichment ratio is at most 0.25.

As for AETQ, the enrichment ratio is at most 0.25.

Regarding AEEL, the enrichment ratio is at most 0.25.

Turning to AESC, the enrichment ratio stood at 32.1.

AKQC: the enrichment ratio was at most 0.25.

In the case of YVCN, the enrichment ratio was at most 0.25.

DGHV: the enrichment ratio was at most 0.25.

As to VIEF, the enrichment ratio is at most 0.25.

For WKPN, the enrichment ratio is at most 0.25.

Turning to EKAV, the enrichment ratio was at most 0.25.

YTCE: the enrichment ratio was at most 0.25.

Regarding STPM, the enrichment ratio is 15.9.

On to STCE, for which the enrichment ratio came out at 13.1.

As for STHE, the enrichment ratio was at most 0.25.

On to STCS, for which the enrichment ratio turned out to be 10.8.

Consider SRCK, for which the enrichment ratio is at most 0.25.

On to STCA, for which the enrichment ratio was 7.48.

Take STCI: the enrichment ratio stood at 12.3.

With STCK, the enrichment ratio was found to be 12.3.

On to SPPM, for which the enrichment ratio is at most 0.25.

As for YTCK, the enrichment ratio is at most 0.25.

As for SRPM, the enrichment ratio is at most 0.25.

Take TPLS: the enrichment ratio was at most 0.25.

For the variant QDRE, the enrichment ratio was at most 0.25.

In the case of ICDP, the enrichment ratio was at most 0.25.

Regarding QAMT, the enrichment ratio was at most 0.25.

With QYWL, the enrichment ratio was at most 0.25.

Regarding FCIR, the enrichment ratio is at most 0.25.

As to RNQK, the enrichment ratio was at most 0.25.

Consider LNAP, for which the enrichment ratio is at most 0.25.

In the case of THWI, the enrichment ratio was at most 0.25.

Take YKPH: the enrichment ratio is at most 0.25.

In the case of VKLF, the enrichment ratio was at most 0.25.

AGWK: the enrichment ratio was at most 0.25.

For the variant VFCH, the enrichment ratio was at most 0.25.

On to VECH, for which the enrichment ratio was determined as 24.1.

On to GNCH, for which the enrichment ratio is 3.45.

Turning to HECH, the enrichment ratio was determined as 12.7.

In the case of TCCH, the enrichment ratio turned out to be 7.95.

On to HRMH, for which the enrichment ratio was at most 0.25.

GMMH: the enrichment ratio was at most 0.25.

For the variant HECI, the enrichment ratio worked out at 6.73.

Consider NRMH, for which the enrichment ratio was at most 0.25.

Turning to GMCH, the enrichment ratio was 16.1.

As to TEMH, the enrichment ratio was 134.

As to HECF, the enrichment ratio was at most 0.25.

Consider GFPY, for which the enrichment ratio was at most 0.25.

Take DYYD: the enrichment ratio is at most 0.25.

Take EPTC: the enrichment ratio was at most 0.25.

In the case of QQYH, the enrichment ratio is at most 0.25.

With QHTA, the enrichment ratio was at most 0.25.

Turning to ETDE, the enrichment ratio was at most 0.25.

Turning to HPCH, the enrichment ratio was at most 0.25.

For HVCH, the enrichment ratio is at most 0.25.

Regarding YWCH, the enrichment ratio was at most 0.25.

Turning to DMCH, the enrichment ratio was at most 0.25.

With MECH, the enrichment ratio came to 56.6.

Regarding TECH, the enrichment ratio worked out at 27.7.

As for NECH, the enrichment ratio amounted to 18.

As for QECH, the enrichment ratio was at most 0.25.

With MFCH, the enrichment ratio is at most 0.25.

For the variant FIVW, the enrichment ratio is at most 0.25.

Regarding MRRQ, the enrichment ratio is at most 0.25.

As to KFHY, the enrichment ratio is at most 0.25.

Take FGDH: the enrichment ratio is at most 0.25.

Take EQSM: the enrichment ratio was at most 0.25.

Take YMLV: the enrichment ratio came to 0.756.

On to NWGV, for which the enrichment ratio is at most 0.25.

In the case of AFIT, the enrichment ratio was at most 0.25.

As for IIPL, the enrichment ratio was at most 0.25.

As to GITH, the enrichment ratio is at most 0.25.

As to GNMM, the enrichment ratio worked out at 0.333.

Regarding GIYM, the enrichment ratio was at most 0.25.

With GNAH, the enrichment ratio is at most 0.25.

As to GIHW, the enrichment ratio was at most 0.25.

As for GIWM, the enrichment ratio is at most 0.25.

As to GIGM, the enrichment ratio was 36.1.

Turning to GNGW, the enrichment ratio is at most 0.25.

Regarding GIMM, the enrichment ratio amounted to 17.3.

Turning to GIAH, the enrichment ratio worked out at 22.5.

Regarding GITM, the enrichment ratio was 10.3.

Consider GIGW, for which the enrichment ratio turned out to be 16.

In the case of RCKT, the enrichment ratio was at most 0.25.

Turning to KSCR, the enrichment ratio was at most 0.25.

On to YPKK, for which the enrichment ratio is at most 0.25.

With TDMP, the enrichment ratio is at most 0.25.
